# Test results from PubChem BioAssay (NCATS).
# Records with an inconclusive call do not appear. Where a call stands in place of a potency, no number is given. Unmarked numbers belong to inactive results. Active and inactive are the calls of the source. Calls follow the shape of the dose curve; as a rule, active = well fitted inhibition curve with a large enough effect; inconclusive = small, poorly fitted or top-dose-only effect; inactive = flat fitted curve, though single readings scatter.
# Columns and labels:
# 7G8 = assay: qHTS profiling for inhibitors of Plasmodium falciparum proliferation (AID 504749); also: nearly all actives have a fitted effect of over 60% in size; details: P. falciparum in erythrocytes, SYBR Green DNA, 72 h; series mostly up to 28.7 µM
# Summary of the method: (§1)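 Infected RBCs, 0.3% parasitemia/2.5% Hct final; cpd 72 h, 37 C, 5% CO2; lysis buffer with saponin/triton/SYBR Green I, o/n RT dark; FI 485/535; norm. to artemisinin (0.29 uM) and DMSO.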
# AS120 = assay: as above; details: P. falciparum in erythrocytes, SYBR Green DNA, 72 h; series mostly up to 28.7 µM
# Summary of the method: as §1
# CP192 = assay: as above; details: P. falciparum in erythrocytes, SYBR Green DNA, 72 h; series mostly up to 28.7 µM
# Summary of the method: as §1
# CP201 = assay: as above; details: P. falciparum in erythrocytes, SYBR Green DNA, 72 h; series mostly up to 28.7 µM
# Summary of the method: as §1
# CP211 = assay: as above; details: P. falciparum in erythrocytes, SYBR Green DNA, 72 h; series mostly up to 28.7 µM
# Summary of the method: as §1
# ATS95 = assay: as above; details: P. falciparum in erythrocytes, SYBR Green DNA, 72 h; series mostly up to 28.7 µM
# Summary of the method: as §1
# AA1029 = assay: as above; details: P. falciparum in erythrocytes, SYBR Green DNA, 72 h; series mostly up to 28.7 µM
# Summary of the method: as §1
# C2A = assay: as above; details: P. falciparum in erythrocytes, SYBR Green DNA, 72 h; series mostly up to 28.7 µM
# Summary of the method: as §1
# CP237 = assay: as above; details: P. falciparum in erythrocytes, SYBR Green DNA, 72 h; series mostly up to 28.7 µM
# Summary of the method: as §1
# CP238 = assay: as above; details: P. falciparum in erythrocytes, SYBR Green DNA, 72 h; series mostly up to 28.7 µM
# Summary of the method: as §1
# [1] = as above; details: P. falciparum in erythrocytes, SYBR Green DNA, 72 h
# Summary of the method: as §1
# 3D7 = assay: as above; details: P. falciparum in erythrocytes, SYBR Green DNA, 72 h; series mostly up to 28.7 µM
# Summary of the method: as §1
# ATS189 = assay: as above; details: P. falciparum in erythrocytes, SYBR Green DNA, 72 h; series mostly up to 28.7 µM
# Summary of the method: as §1
# CP185 = assay: as above; details: P. falciparum in erythrocytes, SYBR Green DNA, 72 h; series mostly up to 28.7 µM
# Summary of the method: as §1
# CP191 = assay: as above; details: P. falciparum in erythrocytes, SYBR Green DNA, 72 h; series mostly up to 28.7 µM
# Summary of the method: as §1
# CP194 = assay: as above; details: P. falciparum in erythrocytes, SYBR Green DNA, 72 h; series mostly up to 28.7 µM
# Summary of the method: as §1
# CP215 = assay: as above; details: P. falciparum in erythrocytes, SYBR Green DNA, 72 h; series mostly up to 28.7 µM
# Summary of the method: as §1
# CP217 = assay: as above; details: P. falciparum in erythrocytes, SYBR Green DNA, 72 h; series mostly up to 28.7 µM
# Summary of the method: as §1
# CP247 = assay: as above; details: P. falciparum in erythrocytes, SYBR Green DNA, 72 h; series mostly up to 28.7 µM
# Summary of the method: as §1
# CP203 = assay: as above; details: P. falciparum in erythrocytes, SYBR Green DNA, 72 h; series mostly up to 28.7 µM
# Summary of the method: as §1
# [2] = at 28.7 µM (top of the series), parasite line A
# [3] = at 28.7 µM (top of the series), parasite line B
# [4] = at 12.8 µM (top of the series), parasite line A
# Potency is read from the fitted curve at half-maximal effect.
compound,measurement,setting,value
Cc1nc2sccn2c(=O)c1CCN1CCC(=C(c2ccc(F)cc2)c2ccc(F)cc2)CC1,Potency,7G8,10 µM (active)
same,Potency,AS120,11.2 µM (active)
same,Potency,CP192,inactive
same,Potency,CP201,inactive
same,Potency,CP211,inactive
c1cc(CN2CCCCC2)cc(OCCCNc2nc3ccccc3s2)c1,Potency,7G8,6.31 µM (active)
same,Potency,AS120,5.01 µM (active)
same,Potency,ATS95,7.94 µM (active)
CCOC(=O)C1=C(C)NC(C)=C(C(=O)OC)C1c1cccc([N+](=O)[O-])c1 (stereo not given),Potency,7G8,10 µM (active)
same,Potency,AA1029,11.2 µM (active)
same,Potency,AS120,11.2 µM (active)
same,Potency,C2A,inactive
same,Potency,CP237,12.6 µM (active)
same,Potency,CP238,10 µM (active)
CCCCNc1c(C(=O)OCC)c(C)nc2c1cnn2CC,"activity, negative = inhibition",[1]; [2],2.9%
same,"activity, negative = inhibition",[1]; [3],-6.97%
same,Potency,3D7,inactive
same,Potency,AA1029,inactive
same,Potency,ATS189,inactive
same,Potency,ATS95,inactive
same,Potency,C2A,inactive
same,Potency,CP185,inactive
same,Potency,CP191,inactive
same,Potency,CP192,inactive
same,Potency,CP194,inactive
same,Potency,CP201,inactive
same,Potency,CP211,inactive
same,Potency,CP215,inactive
same,Potency,CP217,inactive
same,Potency,CP237,inactive
same,Potency,CP238,inactive
same,Potency,CP247,inactive
CCN(CC)CC(=O)Nc1c(C)cccc1C,"activity, negative = inhibition",[1]; [2],7.16%
same,"activity, negative = inhibition",[1]; [3],15.8%
same,Potency,3D7,inactive
same,Potency,AA1029,inactive
same,Potency,AS120,inactive
same,Potency,ATS189,inactive
same,Potency,ATS95,inactive
same,Potency,C2A,inactive
same,Potency,CP185,inactive
same,Potency,CP191,inactive
same,Potency,CP192,inactive
same,Potency,CP194,inactive
same,Potency,CP201,inactive
same,Potency,CP203,inactive
same,Potency,CP211,inactive
same,Potency,CP215,inactive
same,Potency,CP217,inactive
same,Potency,CP238,inactive
same,Potency,CP247,inactive
CCCCNc1ccc(C(=O)OCCN(C)C)cc1,"activity, negative = inhibition",[1]; [4],20%
same,Potency,3D7,inactive
same,Potency,7G8,inactive
same,Potency,AA1029,inactive
same,Potency,AS120,inactive
same,Potency,ATS95,inactive
same,Potency,C2A,inactive
same,Potency,CP185,inactive
same,Potency,CP191,inactive
same,Potency,CP192,inactive
same,Potency,CP215,inactive
same,Potency,CP217,inactive
same,Potency,CP237,inactive
same,Potency,CP238,inactive
same,Potency,CP247,inactive
Fc1ccc(C(c2ccc(F)cc2)N2CCN(C/C=C/c3ccccc3)CC2)cc1,Potency,7G8,4.47 µM (active)
same,Potency,AS120,10 µM (active)
C=CCc1ccccc1OCC(O)CNC(C)C (stereo not given),"activity, negative = inhibition",[1]; [2],-5.93%
same,Potency,3D7,inactive
same,Potency,7G8,8.91 µM (active)
same,Potency,AA1029,10 µM (active)
same,Potency,AS120,4.47 µM (active)
same,Potency,C2A,inactive
same,Potency,CP194,15.1 µM (active)
same,Potency,CP203,10.7 µM (active)
same,Potency,CP237,5.01 µM (active)
same,Potency,CP238,11.2 µM (active)
COC(=O)[C@@H](N)Cc1ccc(O)c(O)c1,"activity, negative = inhibition",[1]; [3],-10.7%
same,Potency,AA1029,inactive
same,Potency,AS120,inactive
same,Potency,ATS189,inactive
same,Potency,ATS95,inactive
same,Potency,CP185,inactive
same,Potency,CP191,inactive
same,Potency,CP192,inactive
same,Potency,CP194,inactive
same,Potency,CP201,inactive
same,Potency,CP203,inactive
same,Potency,CP211,inactive
same,Potency,CP215,inactive
same,Potency,CP217,inactive
same,Potency,CP238,inactive
NC(=Nc1ccccc1)Nc1ccccc1,"activity, negative = inhibition",[1]; [2],-14.1%
same,"activity, negative = inhibition",[1]; [3],-13.7%
same,Potency,3D7,inactive
same,Potency,AA1029,inactive
same,Potency,AS120,inactive
same,Potency,ATS189,inactive
same,Potency,ATS95,inactive
same,Potency,C2A,inactive
same,Potency,CP185,inactive
same,Potency,CP191,inactive
same,Potency,CP192,inactive
same,Potency,CP194,inactive
same,Potency,CP201,inactive
same,Potency,CP203,inactive
same,Potency,CP211,inactive
same,Potency,CP215,inactive
same,Potency,CP217,inactive
same,Potency,CP238,inactive
same,Potency,CP247,inactive
O=C(CCCN1CCC(O)(c2cccc(C(F)(F)F)c2)CC1)c1ccc(F)cc1,Potency,[1]; parasite line A,8.91 µM (active)
same,Potency,[1]; parasite line B,8.91 µM (active)
same,Potency,7G8,3.98 µM (active)
same,Potency,AA1029,7.08 µM (active)
same,Potency,AS120,7.94 µM (active)
same,Potency,ATS189,8.91 µM (active)
same,Potency,ATS95,10 µM (active)
same,Potency,C2A,11.2 µM (active)
same,Potency,CP191,7.94 µM (active)
same,Potency,CP201,inactive
same,Potency,CP215,10.7 µM (active)
same,Potency,CP237,7.94 µM (active)
same,Potency,CP238,12.6 µM (active)
same,Potency,CP247,7.08 µM (active)
CCCN1C[C@H](CSC)C[C@@H]2c3cccc4[nH]cc(c34)C[C@H]21,Potency,3D7,inactive
same,Potency,7G8,11.2 µM (active)
same,Potency,AS120,12.6 µM (active)
same,Potency,ATS95,7.94 µM (active)
same,Potency,CP185,inactive
same,Potency,CP192,inactive
same,Potency,CP201,inactive
same,Potency,CP215,inactive
C#CCN(C)CCCOc1ccc(Cl)cc1Cl,"activity, negative = inhibition",[1]; [2],6.5%
same,"activity, negative = inhibition",[1]; [3],12.2%
same,Potency,3D7,inactive
same,Potency,AA1029,inactive
same,Potency,AS120,inactive
same,Potency,ATS189,inactive
same,Potency,ATS95,inactive
same,Potency,C2A,inactive
same,Potency,CP185,inactive
same,Potency,CP191,inactive
same,Potency,CP192,inactive
same,Potency,CP194,inactive
same,Potency,CP201,inactive
same,Potency,CP211,inactive
same,Potency,CP215,inactive
same,Potency,CP217,inactive
same,Potency,CP237,inactive
same,Potency,CP238,inactive
same,Potency,CP247,inactive
CCN(CC)CCOCCOC(=O)C1(c2ccccc2)CCCC1,Potency,7G8,1.78 µM (active)
same,Potency,AA1029,inactive
same,Potency,AS120,12.6 µM (active)
same,Potency,ATS189,7.08 µM (active)
same,Potency,ATS95,11.2 µM (active)
same,Potency,CP185,inactive
same,Potency,CP191,7.94 µM (active)
same,Potency,CP192,inactive
same,Potency,CP201,inactive
same,Potency,CP203,6.75 µM (active)
same,Potency,CP211,inactive
same,Potency,CP215,15.1 µM (active)
same,Potency,CP217,11.2 µM (active)
same,Potency,CP237,2.51 µM (active)
NC(N)=N/N=C/c1c(Cl)cccc1Cl,Potency,3D7,inactive
same,Potency,7G8,11.2 µM (active)
same,Potency,AS120,inactive
CN1CCN(C2=Nc3ccccc3Oc3ccc(Cl)cc32)CC1,"activity, negative = inhibition",[1]; [4],4.87%
same,"activity, negative = inhibition","[1]; at 12.8 µM (top of the series), parasite line B",-8.95%
same,Potency,3D7,inactive
same,Potency,AA1029,inactive
same,Potency,AS120,inactive
same,Potency,ATS189,inactive
same,Potency,ATS95,inactive
same,Potency,C2A,inactive
same,Potency,CP185,inactive
same,Potency,CP191,inactive
same,Potency,CP192,inactive
same,Potency,CP194,inactive
same,Potency,CP201,inactive
same,Potency,CP211,inactive
same,Potency,CP215,inactive
same,Potency,CP217,inactive
same,Potency,CP237,inactive
same,Potency,CP238,inactive
same,Potency,CP247,inactive
CN(C)CCN(Cc1cccs1)c1ccccn1,"activity, negative = inhibition",[1]; [2],5.46%
same,"activity, negative = inhibition",[1]; [3],6.28%
same,Potency,3D7,inactive
same,Potency,AA1029,10 µM (active)
same,Potency,AS120,12.6 µM (active)
same,Potency,CP191,inactive
same,Potency,CP237,2 µM (active)
same,Potency,CP238,11.2 µM (active)
CN(C)CCCN1c2ccccc2Sc2ccc(C(F)(F)F)cc21,Potency,7G8,5.01 µM (active)
same,Potency,ATS95,inactive
same,Potency,C2A,inactive
same,Potency,CP192,inactive
same,Potency,CP201,inactive
same,Potency,CP211,inactive
same,Potency,CP238,inactive
same,Potency,CP247,inactive
